Data taken from the antibiotic and cytotoxicity screens of Wong et al. (2023).
Out of some 39,000 compounds screened, about 3,300 (8.5%) were called active. This excerpt belongs to a sample that is enriched for actives.

Test system: HepG2
Experiment: cytotoxicity call (relative viability < 0.9)
Conditions: 10 µM

Row | Compound | cytotoxicity call
1 | CN(C)C/C=C/C(=O)Nc1ccc(C(=O)Nc2cccc(Nc3ncc(Cl)c(-c4c[nH]c5ccccc45)n3)c2)cc1 | active
2 | Cc1noc(C)c1NC(=O)Nc1ccc2c(c1)CC(=O)N([C@H](C)CO)C[C@@H](C)[C@H](CN(C)Cc1ccc(C(F)(F)F)cc1)O2 | inactive
3 | Cc1ccc(S(=O)(=O)Nc2cccc3c2O[C@@H](CN(C)Cc2ccc(C(F)(F)F)cc2)[C@@H](C)CN([C@H](C)CO)C3=O)cc1 | inactive
4 | CN1CCN(C(=O)C[C@H]2CC[C@H]3[C@H](COc4ccc(NC(=O)c5cscn5)cc4C(=O)N3C)O2)CC1 | inactive
5 | O=C(c1ccccc1Cl)n1c2ccccc2c2ccccc21 | active
6 | CC(C)NC(=O)N(C)C[C@@H]1Oc2c(NC(=O)Nc3ccc4c(c3)OCO4)cccc2C(=O)N([C@@H](C)CO)C[C@@H]1C | inactive
7 | Cc1noc(C)c1S(=O)(=O)Nc1ccc2c(c1)CC(=O)N([C@@H](C)CO)C[C@@H](C)[C@@H](CN(C)Cc1ccncc1)O2 | inactive
8 | O=C(C[C@H]1CC[C@H]2[C@@H](COC[C@H](O)CN2C(=O)Nc2ccc(Cl)cc2)O1)NCCc1ccncc1 | inactive
9 | COc1ccc(NC(=O)Nc2ccc3c(c2)C(=O)N([C@H](C)CO)C[C@@H](C)[C@@H](CN(C)Cc2ccc(C(F)(F)F)cc2)OCCCC[C@H](C)O3)cc1 | inactive
10 | Cc1ccc(S(=O)(=O)N(C)C[C@@H]2Oc3ccc(N(C)C)cc3CC(=O)N([C@H](C)CO)C[C@H]2C)cc1 | inactive
11 | O=C(C[C@@H]1C[C@H]2c3cc(NC(=O)Nc4ccccc4F)ccc3O[C@H]2[C@H](CO)O1)NCc1ccc(Oc2ccccc2)cc1 | inactive
12 | COc1ccc(NC(=O)N(C)C[C@@H]2OCCCC[C@@H](C)Oc3ccc(NC(=O)CCC(F)(F)F)cc3C(=O)N([C@H](C)CO)C[C@@H]2C)cc1 | inactive
13 | O=C(C[C@H]1CC[C@H]2[C@@H](COC[C@H](O)CN2S(=O)(=O)c2ccc(Cl)cc2)O1)N[C@H]1CCN(Cc2ccccc2)C1 | inactive
14 | Cc1ccc(S(=O)(=O)Nc2cccc3c2O[C@H](CN(C)Cc2ccc(-c4ccccc4)cc2)[C@H](C)CN([C@H](C)CO)C3=O)cc1 | active
15 | C[C@@H]1CN([C@@H](C)CO)C(=O)c2cc(NC(=O)c3ccncc3)ccc2O[C@@H](C)CCCCO[C@@H]1CN(C)S(C)(=O)=O | inactive
16 | O=C(C[C@@H]1CC=CCC[C@@H](Cc2ccc(F)cc2)C(=O)OC[C@@H](Cc2c[nH]c3ccccc23)NC1=O)N[C@@H](CO)Cc1ccccc1 | inactive
17 | N#C[C@H]1N[C@H](CO)[C@H]1c1ccccc1 | inactive
18 | C[C@H]1CN([C@@H](C)CO)C(=O)c2cc(NC(=O)Cc3cn(C)c4ccccc34)ccc2O[C@@H]1CN(C)Cc1ccc(C(=O)Nc2ccccc2N)cc1 | inactive
19 | C[C@@H]1CN([C@@H](C)CO)C(=O)c2c(c3ccccc3n2C)-c2ccccc2CO[C@@H]1CN(C)C(=O)Nc1ccc(F)cc1 | inactive
20 | C[C@@H]1CN([C@H](C)CO)C(=O)c2c(c3ccccc3n2C)-c2ccccc2CO[C@H]1CN(C)Cc1cccc(F)c1 | inactive

Row | Compound | cytotoxicity call
21 | C[C@H]1CCCCO[C@@H](CN(C)CC2CCCCC2)[C@@H](C)CN([C@@H](C)CO)C(=O)c2cc(NC(=O)Nc3ccc(F)cc3)ccc2O1 | active
22 | COc1ccc(NC(=O)Nc2ccc3c(c2)C(=O)N([C@H](C)CO)C[C@H](C)[C@@H](CN(C)CC2CC2)OCCCC[C@@H](C)O3)cc1 | inactive
23 | C[C@@H]1CN([C@H](C)CO)C(=O)Cc2cc(NC(=O)C3CC3)ccc2O[C@@H]1CN(C)Cc1ccc(Oc2ccccc2)cc1 | active
24 | Cc1ccc(S(=O)(=O)N(C)C[C@H]2Oc3ccc(NC(=O)C4CC4)cc3C(=O)N([C@@H](C)CO)C[C@H]2C)cc1 | inactive
25 | COc1ccc(NC(=O)N(C)C[C@@H]2Oc3c(NC(=O)c4cc(C)nn4C)cccc3C(=O)N([C@@H](C)CO)C[C@H]2C)cc1 | inactive
26 | Cc1ccc(S(=O)(=O)N(C)C[C@H]2Oc3ccc(NC(=O)CCCN(C)C)cc3C(=O)N([C@@H](C)CO)C[C@@H]2C)cc1 | inactive
27 | C[C@H]1CN([C@@H](C)CO)C(=O)CCCn2cc(nn2)CO[C@H]1CN(C)S(C)(=O)=O | inactive
28 | CC(=O)n1cc([C@@H]2C=C(C(=O)N3CCCCCCC3)O[C@H](OCc3ccc(CO)cc3)C2)c2ccccc21 | inactive
29 | C[C@@H]1CN([C@H](C)CO)C(=O)c2cc(NC(=O)NC3CCCCC3)ccc2O[C@@H](C)CCCCO[C@H]1CN(C)S(=O)(=O)c1ccc(Cl)cc1 | active
30 | C[C@@H]1CCCCO[C@H](CN(C)Cc2ccc(Cl)c(Cl)c2)[C@H](C)CN([C@@H](C)CO)C(=O)c2cc(NC(=O)Cc3ccccc3)ccc2O1 | inactive
31 | COc1cc2c(cc1OC)-c1onc(-c3ccc(OCCO[Si](C(C)C)(C(C)C)C(C)C)cc3)c1CCCN(C[C@@H](C)OC(=O)NCCCCCC(=O)NO)CC2 | active
32 | C[C@@H]1CCCCO[C@H](CN(C)C(=O)Nc2ccc(C(F)(F)F)cc2)[C@H](C)CN([C@H](C)CO)C(=O)c2cc(NC(=O)CCC(F)(F)F)ccc2O1 | inactive
33 | C[C@@H]1CN([C@@H](C)CO)C(=O)c2cc(NC(=O)NC3CCCCC3)ccc2O[C@@H](C)CCCCO[C@H]1CN(C)C(=O)c1ccccc1 | inactive
34 | C[C@@H]1CCCCO[C@H](CN(C)S(=O)(=O)c2cccs2)[C@@H](C)CN([C@H](C)CO)C(=O)c2cc(NS(=O)(=O)c3ccc(Cl)cc3)ccc2O1 | inactive
35 | C[C@H]1CN([C@@H](C)CO)C(=O)c2cccc(NC(=O)C3CC3)c2O[C@H]1CN(C)S(=O)(=O)c1ccc(F)cc1 | inactive
36 | C[C@@H]1CN([C@H](C)CO[Si](C)(C)C(C)(C)C)C(=O)c2cc(NC(=O)Nc3ccccc3)ccc2O[C@@H](C)CCCCO[C@H]1CN(C)S(=O)(=O)c1ccc(F)cc1 | inactive
37 | C[C@@H]1CN([C@H](C)CO)C(=O)Cc2cc(NS(=O)(=O)c3ccc(F)cc3)ccc2O[C@H]1CN(C)S(=O)(=O)c1cccs1 | inactive
38 | C[C@H](CO)N1C[C@H](C)[C@H](CN(C)C(=O)Nc2cccc3ccccc23)Oc2ncc(-c3cccc(C(F)(F)F)c3)cc2C1=O | inactive
39 | COc1ccc(S(=O)(=O)Nc2ccc3c(c2)C(=O)N([C@H](C)CO)C[C@H](C)[C@H](CN(C)S(=O)(=O)c2ccc(F)cc2)O3)cc1 | inactive
